# Measurements: PubChem BioAssay (NCATS)
# Results filed as inconclusive are left out. A call without a number means that no potency is given here. More than one record can exist for a structure, and the calls need not agree. Calls of active or inactive are those of the source. Unless noted, calls come from the whole dose curve; as a rule, active = well fitted curve in the direction sought with a large enough effect; inconclusive = small, poorly fitted or top-dose-only effect, or another doubt; inactive = no such curve, though single readings can be large; an effect the other way counts as inactive or inconclusive. *1 amine or outer side, *2 acyl side, *3 side chain or, on linkers, in order; H or OH if unused. Where a SMILES comes first, the peptide text is derived from it. Bridges are numbered along the chain shown (N, C = ends). [ ]: non-standard residue; d: D form. The star is where a group is joined. X5 = NC1=N[C@@H]([C@H](N[*:1])C(=O)[*:2])C[C@H](O)N1; ΔAla(Z-3-ureido) = NC(=O)N/C=C(\N)C(=O)O; β3hOrn = NCCC[C@H](N)CC(=O)*; Dap = NC[C@H](N)C(=O)O
# Legend:
# [1] = qHTS assay to identify small molecule inhibitors of chordoma cells - UCH-1 (AID 1259355); note: nearly all actives have a fitted effect of over 55% in size
# Outline: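 Cells (800/well) were seeded and left overnight at 37 C, 5% CO2, then treated with drugs at 15 concentrations plus a combination mix of auranofin, camptothecin, doxorubicin, rubitecan and topotecan. Viability after 48hr was read by CellTiter-Glo luminescence.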
# [2] = P-glycoprotein substrates identified in KB-8-5-11 adenocarcinoma cell line, qHTS therapeutic library screen (AID 1346987); settings: outcome: dose series up to 44.5 µM unless noted; note: nearly all actives have a fitted effect of over 65% in size; note: potency is the fitted concentration of half-maximal effect
# Outline: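 Steps: plate 500 KB-8-5-11 cells/well in DMEM + 10% FCS (colchicine removed); pin compounds in dose-response; incubate 72 h, 37 degree C, 5% CO2; add CellTiter-Glo, 5 min; read luminescence.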
# [3] = qHTS assay to identify small molecule inhibitors of chordoma cells - UCH-2 (AID 1259356); note: potency is the fitted concentration of half-maximal effect
# [4] = NS1 protein of Zika virus - qHTS assay to identify small molecule inhibitors in human HEK 293 cells (AID 1347053); note: series mostly up to about 46 µM; nearly all actives have a fitted effect of over 55% in size
# Outline: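 HEK 293 cells pretreated with compound for 1 h, then infected with ZIKV MR766 (MOI 0.5) for 24 h at 37 C. NS1 detected by TR-FRET with two anti-NS1 antibodies; normalized to uninfected (0%) and infected (100%) wells.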
# [5] = qHTS of pediatric cancer cell lines to identify multiple opportunities for drug repurposing: Primary screen for TC32 cells (AID 1347089); note: nearly all actives have a fitted effect of over 60% in size
# Outline: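 qHTS, TC32, 48 h drug treatment, CellTiter-Glo luminescence as a proxy for metabolically active cells; primary top concentration 46 µM (MIPE 11-pt, NPC 8-pt); confirmatory 11-pt.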
# [6] = target: Atrial natriuretic peptide receptor 1 (Homo sapiens) (UniProt P16066); assay: Natriuretic polypeptide receptor (hNpr1) antagonism - Pilot screen (AID 1347049; calls by dose curve;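 note: agonist-evoked cGMP luminescence read 20 min after hNppA addition; series mostly up to about 58 µM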)
# Outline: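 HEK293 cells expressing hNpr1 and GloSensor cGMP luciferase, 1500/well, loaded with 2% GloSensor reagent 2 h, compound 30 min at room temperature; luminescence read before and 20 min after 0.1 nM hNppA stimulation.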
# [7] = target: Tyrosine-protein phosphatase non-receptor type substrate 1 (Homo sapiens) + Leukocyte surface antigen CD47 (Homo sapiens) (UniProt P78324+Q08722); assay: CD47-SIRPalpha protein protein interaction - LANCE assay qHTS validation (AID 1347057; active = well fitted curve in the direction sought with a large enough effect in the signal ratio, with a control signal flat, not every such curve was filed as active; the % refers to the signal ratio; note: series mostly up to about 38 µM)
# Outline: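 First, His-tagged CD47 and Eu-labelled anti-His antibody met the compound for 30 min; next, site-specifically biotinylated SIRPalpha was added for 30 min; finally streptavidin-APC was added before reading the TR-FRET ratio.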
# [8] = target: Parathyroid hormone/parathyroid hormone-related peptide receptor (Homo sapiens) (UniProt Q03431); assay: qHTS for PTHR1 Agonists: Optimization Screen against the NCGC LOPAC library (AID 1347079);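 note: GloSensor cAMP luminescence in HEK-293 GP2 cells expressing human PTHR1 with IBMX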
# Outline: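 Agonist readout: GloSensor cAMP luminescence, read after 15 min at room temperature. HEK-293-derived GP2 line carries PTHR1; compounds tested as a titration for 1 hr at 37C in presence of IBMX. M-PTH (1-15) served as control.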
# [9] = target: Atrial natriuretic peptide receptor 1 (Homo sapiens) (UniProt P16066); assay: Natriuretic polypeptide receptor (hNpr1) antagonism - Pilot CMLD screen (AID 1347052; calls by dose curve;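 note: cGMP level read as GloSensor luciferase luminescence after agonist stimulation; series mostly up to about 9.2 µM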)
# Experimental: In order to identify small molecular compounds that inhibit the hNpr1 receptor we developed a high-throughput assay to measure inhibition of the guanylate cyclase activity of the receptor. cGMP production was measured using a circular permutated Firefly luciferase (FLuc) enzyme functionally linked to the cGMP binding domain of human phosphodiesterase 5 (GloSensor technology pGS-40F, (Fan, F. et al. 2008). The cGMP-sensor was expressed in human embryonic kidney 293 (HEK-293) cells and FLuc activity was measured after stimulation with hNrp agonist peptide. hNrp agonists activates the receptor's associated guanylyl cyclase (GC) domain producing cGMP which then binds to the GloSensor resulting in FLuc activation, the enzymatic activity of which can be measured as bioluminescence with addition of luciferin substrate.
# This assay was initially piloted by testing with a small library of specialty compounds.
# PROTOCOL TABLES (as described by Inglese J, Shamu CE and Guy RK. 2007)
# SEQUENCE No. (e.g., 1, 2, 3, etc.); […] (e.g., Cells, Incubation, Reagent, etc.); VALUE and DESCRIPTION.
# 1. Cells. […]
# 7. […] GloSensor baseline pre-read luminescence measured using CCD-based camera (Viewlux). […]
# 10. […] GloSensor post-hNppA luminescence measured using CCD-based camera (Viewlux). […]
# 1. […] Cells counted with Invitrogen Countess (30,000,000 - 50,000,000 cells/flask). […]
# Atrial natriuretic peptide receptor 1 (Homo sapiens), sequence (P16066 whole entry, looked up, the tested form may be a part): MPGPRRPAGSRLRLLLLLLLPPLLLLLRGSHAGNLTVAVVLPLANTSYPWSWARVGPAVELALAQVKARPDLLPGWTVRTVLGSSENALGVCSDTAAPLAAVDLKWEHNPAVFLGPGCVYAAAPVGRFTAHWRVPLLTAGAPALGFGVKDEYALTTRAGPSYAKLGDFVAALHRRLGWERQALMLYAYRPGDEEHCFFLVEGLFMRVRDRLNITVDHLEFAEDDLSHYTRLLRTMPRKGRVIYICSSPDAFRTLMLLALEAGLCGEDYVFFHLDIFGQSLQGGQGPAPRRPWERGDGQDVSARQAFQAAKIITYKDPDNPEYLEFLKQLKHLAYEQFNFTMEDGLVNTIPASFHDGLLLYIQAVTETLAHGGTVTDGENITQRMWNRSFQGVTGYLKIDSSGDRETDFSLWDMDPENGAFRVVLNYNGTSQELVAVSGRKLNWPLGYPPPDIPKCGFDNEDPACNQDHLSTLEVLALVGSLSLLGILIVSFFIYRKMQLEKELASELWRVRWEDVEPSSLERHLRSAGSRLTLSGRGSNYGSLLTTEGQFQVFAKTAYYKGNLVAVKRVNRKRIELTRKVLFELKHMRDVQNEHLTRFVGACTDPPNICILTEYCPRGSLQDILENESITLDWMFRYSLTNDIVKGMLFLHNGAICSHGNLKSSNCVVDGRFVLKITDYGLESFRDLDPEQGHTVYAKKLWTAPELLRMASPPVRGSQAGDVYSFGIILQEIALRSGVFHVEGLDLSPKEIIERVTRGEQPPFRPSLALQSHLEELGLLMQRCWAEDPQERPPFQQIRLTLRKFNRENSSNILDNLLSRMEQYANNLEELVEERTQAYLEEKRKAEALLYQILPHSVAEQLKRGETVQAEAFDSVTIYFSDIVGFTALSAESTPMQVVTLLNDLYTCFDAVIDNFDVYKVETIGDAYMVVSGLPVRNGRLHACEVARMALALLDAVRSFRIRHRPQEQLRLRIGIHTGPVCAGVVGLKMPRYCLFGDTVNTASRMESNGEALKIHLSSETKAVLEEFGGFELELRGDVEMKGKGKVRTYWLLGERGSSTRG
# Parathyroid hormone/parathyroid hormone-related peptide receptor (Homo sapiens), sequence (Q03431 whole entry, looked up): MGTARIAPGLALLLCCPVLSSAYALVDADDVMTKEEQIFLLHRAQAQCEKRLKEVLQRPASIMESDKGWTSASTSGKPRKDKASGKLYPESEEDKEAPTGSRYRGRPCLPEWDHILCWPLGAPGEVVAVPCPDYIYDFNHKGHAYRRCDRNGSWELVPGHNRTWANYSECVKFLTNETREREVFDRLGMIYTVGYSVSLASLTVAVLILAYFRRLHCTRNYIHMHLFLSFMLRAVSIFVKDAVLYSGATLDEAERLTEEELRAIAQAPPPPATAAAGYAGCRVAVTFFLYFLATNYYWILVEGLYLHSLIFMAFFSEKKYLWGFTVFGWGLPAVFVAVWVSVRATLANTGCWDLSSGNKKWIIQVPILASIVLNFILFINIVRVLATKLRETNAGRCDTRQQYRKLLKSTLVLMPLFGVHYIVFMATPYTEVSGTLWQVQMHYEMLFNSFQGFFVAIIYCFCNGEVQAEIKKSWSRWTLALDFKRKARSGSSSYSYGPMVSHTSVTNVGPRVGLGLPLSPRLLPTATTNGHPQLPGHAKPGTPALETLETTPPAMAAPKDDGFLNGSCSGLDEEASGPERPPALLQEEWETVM
# Tyrosine-protein phosphatase non-receptor type substrate 1 (Homo sapiens) + Leukocyte surface antigen CD47 (Homo sapiens), sequence (P78324 whole entry, looked up): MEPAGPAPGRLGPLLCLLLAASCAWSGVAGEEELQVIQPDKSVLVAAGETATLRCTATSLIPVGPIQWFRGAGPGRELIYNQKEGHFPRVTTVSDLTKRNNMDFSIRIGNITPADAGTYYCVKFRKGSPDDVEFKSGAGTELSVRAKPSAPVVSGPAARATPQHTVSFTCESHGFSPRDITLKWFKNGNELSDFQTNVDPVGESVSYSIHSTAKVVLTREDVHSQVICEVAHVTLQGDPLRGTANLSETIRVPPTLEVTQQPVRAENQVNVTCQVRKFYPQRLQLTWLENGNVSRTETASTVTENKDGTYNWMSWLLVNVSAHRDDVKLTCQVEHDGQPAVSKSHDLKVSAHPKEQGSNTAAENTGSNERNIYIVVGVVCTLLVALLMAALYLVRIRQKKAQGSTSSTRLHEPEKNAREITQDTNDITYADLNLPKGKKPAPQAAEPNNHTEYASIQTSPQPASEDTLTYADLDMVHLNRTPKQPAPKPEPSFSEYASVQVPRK
# Tyrosine-protein phosphatase non-receptor type substrate 1 (Homo sapiens) + Leukocyte surface antigen CD47 (Homo sapiens), sequence (Q08722 whole entry, looked up): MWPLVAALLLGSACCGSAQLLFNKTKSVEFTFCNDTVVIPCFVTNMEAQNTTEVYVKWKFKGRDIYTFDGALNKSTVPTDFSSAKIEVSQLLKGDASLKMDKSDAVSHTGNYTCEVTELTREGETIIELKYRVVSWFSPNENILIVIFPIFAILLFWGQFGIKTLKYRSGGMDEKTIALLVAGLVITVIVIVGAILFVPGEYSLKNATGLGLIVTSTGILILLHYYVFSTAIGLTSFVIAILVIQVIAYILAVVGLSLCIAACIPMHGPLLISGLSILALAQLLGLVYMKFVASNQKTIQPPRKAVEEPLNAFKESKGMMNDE
compound,measurement,setting,value
O=C1c2ccccc2C(=O)C1c1ccc(F)cc1,Potency,[1],inactive
same,Potency,[2],inactive
O=C(O)/C=C/C(=O)Nc1ccc(S(=O)(=O)Nc2nccs2)cc1,Potency,[1],inactive
same,Potency,[2],inactive
CC(C)=CCC/C(C)=C/C=C/C(C)=C/C=C/C(C)=C/C=C/C=C(C)/C=C/C=C(C)/C=C/C=C(\C)CCC=C(C)C,Potency,[1],inactive
same,Potency,[3],inactive
same,Potency,[2],inactive
COc1ccc(/C=N/NC(=O)c2ccncc2)c(C(=O)O)c1OC,Potency,[1],inactive
same,Potency,[2],inactive
OCCOCCOCCO,Potency,[1],inactive
same,Potency,[2],inactive
NCCC[C@H](N)CC(=O)N[C@H]1CNC(=O)[C@H]([C@H]2C[C@H](O)NC(N)=N2)NC(=O)/C(=C/NC(N)=O)NC(=O)[C@H](CO)NC(=O)[C@H](CO)NC1=O (β3hOrn-[Dap]SS[ΔAla(Z-3-ureido)][X5]; lactam 1-C),Potency,[1],inactive
same,Potency,[2],inactive
O=C(O)CCC(=O)c1ccc(-c2ccccc2)cc1,Potency,[1],inactive
same,Potency,[3],inactive
same,outcome,[4],inactive
same,outcome,[5],inactive
CC(=O)Oc1cccc2c1C(=O)c1c(OC(C)=O)cc(C(=O)O)cc1C2=O,Potency,[1],inactive
same,Potency,[3],inactive
same,Potency,[2],inactive
same,outcome,[4],inactive
same,outcome,[5],inactive
Oc1ccc(/C=C/c2cc(O)cc(O)c2)cc1,Potency,[1],inactive
same,Potency,[3],inactive
same,Potency,[2],inactive
same,outcome,[6],inactive
same,outcome,[4],inactive
same,outcome,[7],inactive
same,outcome,[8],inactive
same,outcome,[5],inactive
O=C(OC[C@H]1O[C@](O)(COC(=O)c2cccnc2)[C@@H](OC(=O)c2cccnc2)[C@@H]1OC(=O)c1cccnc1)c1cccnc1,Potency,[1],inactive
same,Potency,[2],inactive
CN(C)CCCSc1ccccc1NC(=O)/C=C/c1ccccc1,Potency,[1],inactive
same,Potency,[3],inactive
same,outcome,[4],inactive
same,outcome,[5],inactive
CC(=O)N=c1sc(S(N)(=O)=O)nn1C,Potency,[1],inactive
same,Potency,[2],inactive
COc1cc2c(cc1OC)[C@@H](c1ccccc1)CN(C)CC2,Potency,[1],inactive
same,Potency,[2],inactive
Cc1c(O)c(=O)ccn1C,Potency,[1],inactive
same,Potency,[3],inactive
same,Potency,[2],inactive
same,outcome,[9],inactive
OC[C@H]1OC([S-])[C@H](O)[C@@H](O)[C@@H]1O.[Au+] (some centres not stated),Potency,[1],inactive
same,Potency,[2],inactive
CO[C@@H]1[C@H](OC(=O)/C=C/C=C/C=C/C=C/C(=O)O)CC[C@]2(CO2)[C@H]1[C@@]1(C)O[C@@H]1CC=C(C)C,Potency,[1],inactive
same,Potency,[2],inactive
Nc1ccc(N=Nc2ccccc2)c(N)n1,Potency,[1],inactive
same,Potency,[3],inactive
same,Potency,[2],inactive
same,outcome,[4],inactive
same,outcome,[5],inactive
Cc1ncc(COP(=O)(O)O)c(CN)c1O,Potency,[1],inactive
same,Potency,[2],inactive
O=C1c2ccccc2C(=O)c2c1ccc(O)c2O,Potency,[1],inactive
same,Potency,[3],inactive
same,outcome,[4],inactive
same,outcome,[5],inactive
CCc1ccc(S(=O)(=O)O)cc1,Potency,[1],inactive
same,Potency,[2],inactive
Cc1c(C)c2c(c(C)c1OC(=O)CCC(=O)O)CC[C@@](C)(CCC[C@H](C)CCC[C@H](C)CCCC(C)C)O2,Potency,[1],inactive
same,Potency,[2],inactive
CC/C(=C(/CC)c1ccc(OP(=O)(O)O)cc1)c1ccc(OP(=O)(O)O)cc1,Potency,[1],inactive
same,Potency,[2],inactive
CSCCC(N)C(=O)O (configuration not stated),Potency,[1],inactive
same,Potency,[2],inactive
CC(C)(Oc1ccc(C2CCCc3ccccc32)cc1)C(=O)O (configuration not stated),Potency,[1],inactive
same,Potency,[2],inactive
CCc1cn([C@H]2C[C@H](O)[C@@H](CO)O2)c(=O)[nH]c1=O,Potency,[3],inactive
COc1ccc2nc(NC(=O)Nc3ccccc3)sc2c1,Potency,[1],inactive
same,Potency,[3],inactive
same,outcome,[4],inactive
same,outcome,[5],inactive
CCN(CC)C(=O)[C@]1(c2ccccc2)C[C@@H]1CN,Potency,[1],inactive
same,Potency,[2],inactive
[O]=[Bi][O]C(=O)[O][Bi]=[O],Potency,[1],inactive
same,Potency,[2],inactive
COc1ccc2c(c1)OC(C)(C)C(c1ccccc1)C2c1ccc(OCCN2CCCC2)cc1 (configuration not stated),Potency,[1],inactive
same,Potency,[3],inactive
same,Potency,[2],20.6 µM (active)
O=C1NCCN1c1ncc([N+](=O)[O-])s1,Potency,[1],inactive
same,Potency,[2],inactive
Cc1cc(C)c(NC(=O)C[C@H](CC(=O)O)c2cccc3ccccc23)c(C(=O)N2CCC3(CCCC3)CC2)c1,"activity, negative = inhibition",[1],-1.62% [at 1.88 µM] (inactive)
same,Potency,[2],inactive
NCC[C@H](O)C(=O)N[C@@H]1C[C@H](N)[C@@H](O[C@H]2O[C@H](CN)CC[C@H]2N)[C@H](O)[C@H]1O[C@H]1O[C@H](CO)[C@@H](O)[C@H](N)[C@H]1O,Potency,[1],inactive
same,Potency,[2],inactive
NC(N)=NCC1COc2ccccc2O1 (configuration not stated),Potency,[1],inactive
same,Potency,[2],inactive
CC(CN(C)C)CN1c2ccccc2Sc2ccc(C(F)(F)F)cc21 (configuration not stated),Potency,[3],inactive
CC1CCC(NC(=O)N(CCCl)N=O)CC1 (configuration not stated),Potency,[1],inactive
same,Potency,[2],inactive
CC(C)(C)c1ccc(CN2CCN(C(c3ccccc3)c3ccc(Cl)cc3)CC2)cc1 (configuration not stated),Potency,[1],inactive
same,Potency,[2],23.1 µM (active) and inactive
CCOC(=S)SSC(=S)OCC,Potency,[1],inactive
same,Potency,[2],inactive
CC/C=C\C/C=C\C/C=C\C/C=C\C/C=C\CCCC(=O)O,Potency,[1],inactive
same,Potency,[2],inactive
CC(C)OC(=O)Nc1ccc2nc(-c3cscn3)[nH]c2c1,Potency,[3],inactive
same,Potency,[2],4.61 µM (active)
Nc1nc2c(c(=O)[nH]1)N(C=O)C(CNc1ccc(C(=O)N[C@@H](CCC(=O)O)C(=O)O)cc1)CN2 (some centres not stated),Potency,[3],inactive
same,Potency,[2],inactive
CC1=C[C@H](O)CC(C)(C)[C@H]1/C=C/C(C)=C/C=C/C(C)=C/C=C/C=C(C)/C=C/C=C(C)/C=C/C1=C(C)C[C@@H](O)CC1(C)C,Potency,[3],inactive
same,Potency,[2],inactive
NC(=S)N=Nc1ccc(NN=C(N)N)cc1,Potency,[3],inactive
CCN1\C(=C/C=C/C=C/c2sc3ccccc3[n+]2CC)Sc2ccccc21,Potency,[3],18.3 µM (active)
same,Potency,[2],16.4 µM (active)
C=CC(C)(O)CC/C=C(\C)CCC=C(C)C (configuration not stated),Potency,[2],inactive
CC1CC(O)CC(C)(C)C1 (configuration not stated),Potency,[3],inactive
same,Potency,[2],inactive
CO/N=C(\C(=O)N[C@@H]1C(=O)N2C(C(=O)O)=C(CSC(=O)c3ccco3)CS[C@H]12)c1csc(N)n1,Potency,[3],inactive
same,Potency,[2],inactive
CCN(CC)CCC(=O)N1c2ccccc2Sc2ccc(Cl)cc21,Potency,[3],inactive
CN1CCN(C(c2ccccc2)c2ccc(Cl)cc2)CC1 (configuration not stated),Potency,[3],inactive
same,Potency,[2],inactive
CN1c2c(nc(N)[nH]c2=O)NCC1CNc1ccc(C(=O)NC(CCC(=O)O)C(=O)O)cc1 (configuration not stated),Potency,[3],inactive
same,Potency,[2],inactive
O=C(Nc1ccc(O)cc1)c1ccccc1O,Potency,[3],inactive
same,Potency,[2],inactive
CC1=C(/C=C/C(C)=C/C=C/C(C)=C/C(=O)Oc2c(C)c(C)c3c(c2C)CC[C@@](C)(CCC[C@H](C)CCC[C@H](C)CCCC(C)C)O3)C(C)(C)CCC1,Potency,[2],inactive
O=C(O)Cc1cc(I)c(Oc2ccc(O)c(I)c2)c(I)c1,Potency,[3],inactive
same,Potency,[2],inactive
N#Cc1ccc2c(c1)N(CCCN1CCC(O)CC1)c1ccccc1S2,Potency,[3],inactive
CCC(=O)OC(OP(=O)(CCCCc1ccccc1)CC(=O)N1C[C@H](C2CCCCC2)C[C@H]1C(=O)O)C(C)C (some centres not stated),Potency,[3],inactive
same,Potency,[2],inactive
CC(CNC(=O)c1cccnc1)NC(=O)c1cccnc1 (configuration not stated),Potency,[3],inactive
same,Potency,[2],inactive
CC[C@@H](C)[C@H](N)C(=O)O,Potency,[3],inactive
same,Potency,[2],inactive
CCCCCCCCCCCC(=O)OCC(O)CO (configuration not stated),Potency,[3],inactive
CCOC(=O)[C@H](CS)NCCN[C@@H](CS)C(=O)OCC,Potency,[3],inactive
same,Potency,[2],inactive
